For experiment [1], the target named is T1, GST-Nv-NF-kB (Ser allele) (Nematostella vectensis, UniProt A7UNT2 2-411).
T1 sequence: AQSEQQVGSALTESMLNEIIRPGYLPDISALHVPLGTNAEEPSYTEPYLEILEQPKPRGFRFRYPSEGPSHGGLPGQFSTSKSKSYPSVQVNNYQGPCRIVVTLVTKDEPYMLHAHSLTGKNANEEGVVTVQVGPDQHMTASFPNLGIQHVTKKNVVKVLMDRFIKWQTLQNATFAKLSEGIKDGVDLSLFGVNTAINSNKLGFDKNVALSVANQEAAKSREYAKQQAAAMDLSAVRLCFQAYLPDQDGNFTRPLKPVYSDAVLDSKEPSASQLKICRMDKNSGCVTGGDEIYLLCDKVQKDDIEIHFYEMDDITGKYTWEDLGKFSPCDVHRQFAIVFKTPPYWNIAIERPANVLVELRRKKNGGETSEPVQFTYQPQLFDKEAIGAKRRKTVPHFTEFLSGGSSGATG
Kind of experiment: protein-binding microarray (PBM); PBM: ~300 nM protein, 6 mM HEPES pH 7.8, 80 mM KCl, 0.5 mM EDTA, 0.5 mM EGTA, 6% glycerol, 35 ng/ul poly-dIdC, 1% milk, 1 h, room temperature; Ap Aiptasia and Nv Nematostella (sea anemones) / Co Capsaspora / Aq Amphimedon (sponge) / Dm Drosophila / Hu human; RHD is the Rel homology domain; high values mean tight binding. Particulars: dsDNA, one strand shown.

Experiment [2] has as its target GST-Hu-p50 (Homo sapiens, UniProt P19838 7-356). The experiment is described as above. The note with it: dsDNA, one strand shown.

Chain of GST-Hu-p50 (P19838 7-356): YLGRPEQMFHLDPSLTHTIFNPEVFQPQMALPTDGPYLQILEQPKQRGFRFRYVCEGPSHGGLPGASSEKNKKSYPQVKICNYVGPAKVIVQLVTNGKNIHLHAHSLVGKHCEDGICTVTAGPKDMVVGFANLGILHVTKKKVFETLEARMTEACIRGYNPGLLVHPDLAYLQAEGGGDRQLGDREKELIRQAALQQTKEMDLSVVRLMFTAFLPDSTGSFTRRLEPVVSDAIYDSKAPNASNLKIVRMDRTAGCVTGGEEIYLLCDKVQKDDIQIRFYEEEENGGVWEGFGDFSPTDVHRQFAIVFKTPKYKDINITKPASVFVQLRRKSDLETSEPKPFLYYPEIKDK

As to “CCGATTAACATCAGGGGGTTAGATGATGTTAATCGGGTCTTGATTCGCTTGACGCTGCTG”, the binding signal in experiment [1] was determined as 3.46 z-score; in experiment [2], 3.95 z-score. With “CCGATTAACATCAGGGGAGTTAATGATGTTAATCGGGTCTTGATTCGCTTGACGCTGCTG”, the binding signal in experiment [1] turned out to be 4.74 z-score; in experiment [2], 3.74 z-score. Turning to “CCGATTAACATCAGGGGGTGATATGATGTTAATCGGGTCTTGATTCGCTTGACGCTGCTG”, the figures for the binding signal in experiment [1] and in experiment [2] were 4.45 z-score and 3.97 z-score, respectively.

As to “CCGATTAACATCACTGGGATTTCTGATGTTAATCGGGTCTTGATTCGCTTGACGCTGCTG”, the results for the binding signal in experiment [1] and in experiment [2] were 1.8 z-score and 2.5 z-score, respectively. In the same order, the values of “CCGATTAACATCATCAGGGAAAATGATGTTAATCGGGTCTTGATTCGCTTGACGCTGCTG” are 5.74 z-score and 2.83 z-score.

For “CCGATTAACATCAAATTCCCAAATGATGTTAATCGGGTCTTGATTCGCTTGACGCTGCTG”, the binding signal was found to be 3.82 z-score in experiment [1] and 3.01 z-score in experiment [2].

Consider “CCGATTAACATCACGTGTTTCCCTGATGTTAATCGGGTCTTGATTCGCTTGACGCTGCTG”, for which the values for the binding signal in experiment [1] and in experiment [2] were 3.33 z-score and 1.11 z-score, respectively. For “CCGATTAACATCAGTCCCGCACTTGATGTTAATCGGGTCTTGATTCGCTTGACGCTGCTG”, the binding signal was 1.03 z-score in experiment [1] and 1.18 z-score in experiment [2]. “CCGATTAACATCAGGAAAAGCCCTGATGTTAATCGGGTCTTGATTCGCTTGACGCTGCTG”: the binding signal was found to be 1.03 z-score in experiment [1] and 2.56 z-score in experiment [2]. Turning to “CCGATTAACATCAGGGGGGTACATGATGTTAATCGGGTCTTGATTCGCTTGACGCTGCTG”, the binding signal in experiment [1] was 3.54 z-score; in experiment [2] it was 2.93 z-score. “CCGATTAACATCATGGGTGGGAATGATGTTAATCGGGTCTTGATTCGCTTGACGCTGCTG”: the binding signal came out at 1.12 z-score in experiment [1] and 1.32 z-score in experiment [2]. Turning to “CCGATTAACATCAGAAATCTCCCTGATGTTAATCGGGTCTTGATTCGCTTGACGCTGCTG”, the binding signal was 4.16 z-score in experiment [1] and 4.42 z-score in experiment [2]. The like results for “CCGATTAACATCACGGGAAACTCTGATGTTAATCGGGTCTTGATTCGCTTGACGCTGCTG” were, in that order, 3.54 z-score and 2.31 z-score. On to “CCGATTAACATCACCGAATTTCCTGATGTTAATCGGGTCTTGATTCGCTTGACGCTGCTG”, for which the binding signal in experiment [1] worked out at 1.32 z-score; in experiment [2], 2.56 z-score. The like results for “CCGATTAACATCAAAATTCCCATTGATGTTAATCGGGTCTTGATTCGCTTGACGCTGCTG” were, in that order, 5.71 z-score and 4.55 z-score. Turning to “CCGATTAACATCAATGTCCCCCCTGATGTTAATCGGGTCTTGATTCGCTTGACGCTGCTG”, the binding signal in experiment [1] is 4.42 z-score; in experiment [2], 3.89 z-score. For “CCGATTAACATCAGGGGAGTATATGATGTTAATCGGGTCTTGATTCGCTTGACGCTGCTG”, the binding signal was 4.21 z-score in experiment [1] and 3.33 z-score in experiment [2]. In the same order, the values of “CCGATTAACATCACGGGACTCCCTGATGTTAATCGGGTCTTGATTCGCTTGACGCTGCTG” are 3.64 z-score and 3.14 z-score. “CCGATTAACATCAAAACAGTCCCTGATGTTAATCGGGTCTTGATTCGCTTGACGCTGCTG”: the binding signal in experiment [1] and in experiment [2] was 4.68 z-score in each case.

“CCGATTAACATCACCCCTCCCCCTGATGTTAATCGGGTCTTGATTCGCTTGACGCTGCTG”: the binding signal came to 4.65 z-score in experiment [1] and 4.06 z-score in experiment [2]. For “CCGATTAACATCAGAAAAAACCCTGATGTTAATCGGGTCTTGATTCGCTTGACGCTGCTG”, the binding signal in experiment [1] came to 5.08 z-score; in experiment [2] it was 4.96 z-score. Turning to “CCGATTAACATCAGGGACACCCCTGATGTTAATCGGGTCTTGATTCGCTTGACGCTGCTG”, the binding signal in experiment [1] was determined as 3.24 z-score; in experiment [2], 4.03 z-score. Take “CCGATTAACATCAAATTCCCGTATGATGTTAATCGGGTCTTGATTCGCTTGACGCTGCTG”: the binding signal worked out at 4.51 z-score in experiment [1] and 3.02 z-score in experiment [2]. “CCGATTAACATCAAATAAGCCCCTGATGTTAATCGGGTCTTGATTCGCTTGACGCTGCTG” registered a binding signal in experiment [1] of 4 z-score. As for “CCGATTAACATCAAGTCCCCCAATGATGTTAATCGGGTCTTGATTCGCTTGACGCTGCTG”, the values for the binding signal in experiment [1] and in experiment [2] were 3.54 z-score and 4.25 z-score, respectively. “CCGATTAACATCAACTAATTCCCTGATGTTAATCGGGTCTTGATTCGCTTGACGCTGCTG”: the binding signal in experiment [1] is 4.35 z-score; in experiment [2], 2.11 z-score. With “CCGATTAACATCAGGGAAAGGTATGATGTTAATCGGGTCTTGATTCGCTTGACGCTGCTG”, the results for the binding signal in experiment [1] and in experiment [2] were 3.34 z-score and 2.11 z-score, respectively. The like results for “CCGATTAACATCAGGACTTCCCATGATGTTAATCGGGTCTTGATTCGCTTGACGCTGCTG” were, in that order, 1.03 z-score and 1.76 z-score. The sequence “CCGATTAACATCAGGGCACCCCCTGATGTTAATCGGGTCTTGATTCGCTTGACGCTGCTG” yielded a binding signal in experiment [1] of 3.83 z-score. “CCGATTAACATCAGAAAGTTCCCTGATGTTAATCGGGTCTTGATTCGCTTGACGCTGCTG” displayed a binding signal in experiment [1] of 3.65 z-score. On to “CCGATTAACATCAGAGTCCCCCCTGATGTTAATCGGGTCTTGATTCGCTTGACGCTGCTG”, for which the binding signal came to 5.12 z-score in experiment [1] and 5.06 z-score in experiment [2]. As for “CCGATTAACATCAGAAATCCCGATGATGTTAATCGGGTCTTGATTCGCTTGACGCTGCTG”, the binding signal in experiment [1] is 2.04 z-score; in experiment [2] it was 2.55 z-score. Regarding “CCGATTAACATCAGGGGACGCACTGATGTTAATCGGGTCTTGATTCGCTTGACGCTGCTG”, the results for the binding signal in experiment [1] and in experiment [2] were 4.02 z-score and 4.28 z-score, respectively.

For the sequence “CCGATTAACATCACGGGATTTACTGATGTTAATCGGGTCTTGATTCGCTTGACGCTGCTG”, the binding signal was 1.41 z-score in experiment [1] and 2.12 z-score in experiment [2]. Take “CCGATTAACATCAAGAAATTACCTGATGTTAATCGGGTCTTGATTCGCTTGACGCTGCTG”: the binding signal in experiment [1] stood at 5.68 z-score; in experiment [2], 3.38 z-score. In the same order, the values of “CCGATTAACATCACCCAACCCCCTGATGTTAATCGGGTCTTGATTCGCTTGACGCTGCTG” are 3.73 z-score and 4.28 z-score. For “CCGATTAACATCAGGGAGCTCCCTGATGTTAATCGGGTCTTGATTCGCTTGACGCTGCTG”, the binding signal in experiment [1] turned out to be 1.82 z-score; in experiment [2], 2.59 z-score.
